Measurements as given in PubChem BioAssay (Tox21).
Several values for one entry are separate records, joined by “and”; a condition that tells them apart may be missing. Equal entries are not always repeated. Records with an inconclusive call do not appear. Where a call stands in place of a potency, no number is given. Where a structure was tested more than once in an assay, its records may differ in their call. Activity calls are given as the source filed them. Unless noted, the call rests on the fitted dose curve.

How the values were obtained:
[1] = Nuclear factor erythroid 2-related factor 2/antioxidant responsive element (Nrf2/ARE) small molecule agonists: qHTS cell viability counter screen in human keratinocytes (AID 1919968; active means well fitted curve in the direction sought with a large enough effect in the repeat runs; an effect the other way counts as inactive or inconclusive; further: nearly all actives have a fitted effect of over 55% in size)
Procedure, shortened: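 KeratinoSens cells (HaCaT keratinocytes stably carrying an ARE-luciferase reporter) were seeded at 1,500 cells/well and rested 5 h at 37 C/5% CO2. They were then exposed to compounds in DMSO for 23 h. Viability was read by CellTiter-Fluor fluorescence after 1 h.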

[2] = Nuclear factor erythroid 2-related factor 2/antioxidant responsive element (Nrf2/ARE) small molecule agonists: luciferase reporter gene qHTS assay in human keratinocytes (AID 1919969); further: nearly all actives have a fitted effect of over 35% in size; further: potency means the concentration at half of the fitted maximal effect
[3] = biological target: Gonadotropin-releasing hormone receptor (Homo sapiens) (UniProt P30968); assay: Human gonadotropin-releasing hormone receptor (GnRHR) small molecule agonists, calcium flux assay in GnRHR-HEK293 cells (AID 1920063); further: nearly all actives have a fitted effect of over 35% in size
Procedure, shortened: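 HEK293 cells stably expressing human GnRHR were plated 18 h at 37 °C, loaded with calcium dye 1 h at 37 °C, then given compound in agonist mode; fluorescence (Ex/Em 480/540) read kinetically for 3 min at 1 s intervals.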

[4] = biological target: KiSS-1 receptor (Homo sapiens) (UniProt Q969F8); assay: Human kisspeptin (KISS1R) small molecule agonists, calcium flux assay in KISS1R-HEK293 cells (AID 1920064; active means well fitted curve in the direction sought with a large enough effect in the repeat runs; an effect the other way counts as inactive or inconclusive)
Procedure, shortened: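 HEK293 cells stably expressing human KISS1R were plated 18 h at 37 °C, loaded with calcium dye for 1 h at 37 °C, then given compound by pin tool. Fluorescence (Ex/Em 480/540) was read kinetically for 3 min.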

[5] = G protein-coupled receptor (GPCR) small molecule agonists, calcium flux assay: HEK293 wild type cell line counter screen (AID 1920065)
Procedure, shortened: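 Cells were plated and cultured 18 h at 37 C/5% CO2, then loaded with calcium dye for 1 h at 37 C. Compounds in DMSO were pin-transferred in agonist mode, and fluorescence (Ex/Em 480/540) was read kinetically for 3 min at 1 s intervals.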

[6] = p53 small molecule agonists, cell-based qHTS assay with human liver microsomes (AID 1963577);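 further: p53 response element beta-lactamase reporter cells with liver microsomes plus NADPH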
Procedure, shortened: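 Metabolically competent format: test substances, human liver microsomes and NADPH (both 0.5 mg/mL final) incubated with p53RE-bla cells 16 h at 37 C. Beta-lactamase reporter signal then quantified by fluorescence.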

[7] = p53 small molecule agonists, cell-based qHTS assay with rat liver microsomes (AID 1963578)
Procedure, shortened: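 Each plate received p53RE-bla cells, then compound, then rat liver microsomes and NADPH (both 0.5 mg/mL final). Plates were held 16 h at 37 C, and beta-lactamase activity was detected with LiveBLAzer over 2 h.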

[8] = p53 small molecule agonists, cell-based qHTS assay with human liver microsomes: qHTS cell viability counter screen (AID 1963579); further: nearly all actives have a fitted effect of over 45% in size; further: potency means the concentration at half of the fitted maximal effect
Procedure, shortened: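 Tox21 library compounds, delivered from DMSO stocks, were tested on p53RE-bla cells together with 0.5 mg/mL human liver microsomes and 0.5 mg/mL NADPH (final) over 16 h at 37 C; CellTiter-Glo luminescence served as the cytotoxicity measure.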

[9] = p53 small molecule agonists, cell-based qHTS assay with rat liver microsomes: qHTS cell viability counter screen (AID 1963580); further: nearly all actives have a fitted effect of over 45% in size
Procedure, shortened: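 Viability is assessed in parallel with the p53 reporter read: HCT-116 p53RE-bla cells receive compounds plus rat microsomes and NADPH (0.5 mg/mL final apiece), incubate 16 h at 37 C, and then CellTiter-Glo luminescence is recorded.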

[10] = p53 small molecule agonists, cell-based qHTS assay: qHTS cell viability counter screen (AID 1963581); further: nearly all actives have a fitted effect of over 45% in size
Procedure, shortened: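 p53RE-bla HCT-116 cells were exposed to compounds for 16 h at 37 C; after the beta-lactamase FRET read in the same wells, CellTiter-Glo was added and luminescence (intracellular ATP) read after 30 min at room temperature.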

[11] = biological target: 5-hydroxytryptamine receptor 2A (Homo sapiens) (UniProt P28223); assay: 5-hydroxytryptamine receptor 2A (HTR2A) small molecule agonists, cell-based qHTS assay (AID 1963587); further: nearly all actives have a fitted effect of over 30% in size
Procedure, shortened: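 CHO cells stably expressing human HTR2A, plated 18 h, loaded with calcium dye 1 h at 37 C. Agonist mode: compounds added and intracellular calcium fluorescence recorded kinetically for 2 min at 1 sec intervals.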

[12] = biological target: Muscarinic acetylcholine receptor M1 (Homo sapiens) (UniProt P11229); assay: Cholinergic receptor muscarinic 1 (CHRM1) small molecule antagonists, cell-based qHTS assay (AID 1963588); further: nearly all actives have a fitted effect of over 40% in size
Procedure, shortened: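 CHRM1-CHO calcium-flux assay, antagonist mode. Cells were seeded 18 h, dye-loaded 1 h at 37 C and given compound for 5 min at RT, then acetylcholine was added at 50nM. FDSS fluorescence was read 3 min; 15 concentrations, three runs.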

[13] = biological target: Muscarinic acetylcholine receptor M1 (Homo sapiens) (UniProt P11229); assay: Cholinergic receptor muscarinic 1 (CHRM1) small molecule agonists, cell-based qHTS assay (AID 1963589); further: nearly all actives have a fitted effect of over 35% in size
Procedure, shortened: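 CHO cells stably expressing human CHRM1, seeded 18 h at 37 C/5% CO2, dye-loaded 1 h at 37 C, then given compound in agonist mode; intracellular calcium fluorescence read kinetically at 1 s intervals. Fifteen concentrations, three independent runs.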

[14] = cAMP Responsive Elements (CRE) small molecule agonists, cell-based qHTS assay (AID 1963590)
Procedure, shortened: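 CRE-bla HEK 293T cells in DMEM with 10% dialyzed FBS, NEAA, pyruvate and 25 mM HEPES were plated 18 h at 37 C/5% CO2, then exposed to compounds in DMSO for 3 h before LiveBLAzer B/G FRET substrate addition.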

[15] = cAMP Responsive Elements (CRE) small molecule antagonists, cell-based qHTS assay (AID 1963591; active means well fitted inhibition curve with a large enough effect in the signal ratio in the repeat runs, not every such curve was filed as active; the % refers to the signal ratio)
Procedure, shortened: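 CRE-bla HEK293T cells were plated 18 h at 37 °C/5% CO2, pinned with compound in DMSO, then stimulated with NKH477 at 0.25 uM final for 3 h. LiveBLAzer B/G FRET substrate was added and plates incubated 2 h at room temperature.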

[16] = biological target: Beta-2 adrenergic receptor (Homo sapiens) (UniProt P07550); assay: Adrenergic beta2 receptor (ADRB2) small molecule antagonists, cell-based qHTS assay (AID 1963592); further: series mostly up to about 92 µM; nearly all actives have a fitted effect of over 50% in size
Procedure, shortened: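 Cells (CHO, stable ADRB2 overexpression) incubated 18-20hr at 37C; compounds added from DMSO; agonist mix (1nM isoproterenol, 100uM IBMX, 25uM Ro-20-1724) added; 0.5hr RT; d2-cAMP and anti-cAMP-cryptate added; 1hr RT; 665/615 nm read.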

[17] = biological target: Beta-2 adrenergic receptor (Homo sapiens) (UniProt P07550); assay: Adrenergic beta2 receptor (ADRB2) small molecule agonists, cell-based qHTS assay (AID 1963593);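 further: CHO cells stably overexpressing human ADRB2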
Procedure, shortened: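 CHO cells stably over-expressing ADRB2 were plated overnight at 37C, then dosed with compounds plus a stimulation mix containing 100uM IBMX and 25uM Ro-20-1724 for 0.5hr at room temperature. cAMP was measured by HTRF competition, 1hr.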

[18] = biological target: D(2) dopamine receptor (Homo sapiens) (UniProt P14416); assay: Dopamine D2 receptor (DRD2) small molecule agonists, cell-based qHTS assay (AID 1963594); further: nearly all actives have a fitted effect of over 35% in size
Procedure, shortened: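 HEK293 cells stably expressing human DRD2, pre-treated with PDE inhibitor Ro20-1724 (0.1 mM final) and compound 10 min at room temperature, then stimulated with NKH477 (200nM […]) for 30 min. cAMP read by HTRF (665/620 nm).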

[19] = biological target: D(2) dopamine receptor (Homo sapiens) (UniProt P14416); assay: Dopamine D2 receptor (DRD2) small molecule antagonists, cell-based qHTS assay (AID 1963595; active means well fitted inhibition curve with a large enough effect in the signal ratio in the repeat runs, with a control signal flat; the % refers to the signal ratio)
Procedure, shortened: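 Antagonist mode in DRD2-HEK293 cells: after compound addition with 0.1 mM Ro20-1724, cells received quinpirole (12 nM) and NKH477 (200 nM) for 30 min at room temperature; HTRF cAMP read after 1 h detection.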

[20] = p53 small molecule agonists, cell-based qHTS assay (AID 1963582; active means well fitted activation curve with a large enough effect in the signal ratio in the repeat runs, not every such curve was filed as active; the % refers to the signal ratio)
Procedure, shortened: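 p53RE-bla beta-lactamase reporter cells rested 5 h at 37 C/5% CO2, then received compounds in DMSO by pin transfer and were incubated 16 h at 37 C. LiveBLAzer B/G FRET substrate was loaded for 2 h at room temperature before fluorescence reading.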

Sequence of KiSS-1 receptor (Homo sapiens) (Q969F8 whole entry, looked up): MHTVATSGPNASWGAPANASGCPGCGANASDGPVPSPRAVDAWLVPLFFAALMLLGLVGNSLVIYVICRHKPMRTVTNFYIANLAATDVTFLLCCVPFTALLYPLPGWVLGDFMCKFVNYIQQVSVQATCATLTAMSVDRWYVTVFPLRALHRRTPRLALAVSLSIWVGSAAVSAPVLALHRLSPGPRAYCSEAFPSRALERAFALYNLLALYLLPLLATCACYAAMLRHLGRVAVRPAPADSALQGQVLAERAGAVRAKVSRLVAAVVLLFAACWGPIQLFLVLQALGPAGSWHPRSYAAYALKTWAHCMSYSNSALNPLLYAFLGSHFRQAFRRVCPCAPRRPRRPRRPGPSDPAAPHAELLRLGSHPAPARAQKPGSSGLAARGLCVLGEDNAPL
Sequence of Muscarinic acetylcholine receptor M1 (Homo sapiens) (P11229 whole entry, looked up): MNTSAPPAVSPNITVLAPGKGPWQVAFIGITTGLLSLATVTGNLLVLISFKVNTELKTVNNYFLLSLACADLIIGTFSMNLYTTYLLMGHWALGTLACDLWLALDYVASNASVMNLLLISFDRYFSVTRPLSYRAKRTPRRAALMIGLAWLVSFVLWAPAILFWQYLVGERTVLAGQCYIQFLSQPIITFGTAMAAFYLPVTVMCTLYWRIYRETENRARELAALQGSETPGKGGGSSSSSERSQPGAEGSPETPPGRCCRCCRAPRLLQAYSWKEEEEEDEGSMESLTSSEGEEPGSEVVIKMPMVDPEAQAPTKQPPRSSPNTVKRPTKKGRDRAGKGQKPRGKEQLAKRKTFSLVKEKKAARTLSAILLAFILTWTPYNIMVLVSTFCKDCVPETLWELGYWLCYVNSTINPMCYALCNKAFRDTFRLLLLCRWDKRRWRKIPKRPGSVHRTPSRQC
Sequence of D(2) dopamine receptor (Homo sapiens) (P14416 whole entry, looked up): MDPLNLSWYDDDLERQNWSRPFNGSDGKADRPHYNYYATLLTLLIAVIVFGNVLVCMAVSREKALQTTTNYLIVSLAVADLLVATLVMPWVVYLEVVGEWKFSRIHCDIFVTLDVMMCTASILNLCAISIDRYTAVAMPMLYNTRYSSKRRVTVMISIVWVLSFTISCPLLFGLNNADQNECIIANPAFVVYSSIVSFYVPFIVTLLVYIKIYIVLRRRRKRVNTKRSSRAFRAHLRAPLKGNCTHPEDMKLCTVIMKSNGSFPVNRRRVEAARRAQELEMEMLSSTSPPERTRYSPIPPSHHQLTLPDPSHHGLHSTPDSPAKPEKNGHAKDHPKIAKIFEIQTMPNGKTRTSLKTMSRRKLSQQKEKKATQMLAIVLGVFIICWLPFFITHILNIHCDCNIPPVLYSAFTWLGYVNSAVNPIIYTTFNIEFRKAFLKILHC
Sequence of 5-hydroxytryptamine receptor 2A (Homo sapiens) (P28223 whole entry, looked up): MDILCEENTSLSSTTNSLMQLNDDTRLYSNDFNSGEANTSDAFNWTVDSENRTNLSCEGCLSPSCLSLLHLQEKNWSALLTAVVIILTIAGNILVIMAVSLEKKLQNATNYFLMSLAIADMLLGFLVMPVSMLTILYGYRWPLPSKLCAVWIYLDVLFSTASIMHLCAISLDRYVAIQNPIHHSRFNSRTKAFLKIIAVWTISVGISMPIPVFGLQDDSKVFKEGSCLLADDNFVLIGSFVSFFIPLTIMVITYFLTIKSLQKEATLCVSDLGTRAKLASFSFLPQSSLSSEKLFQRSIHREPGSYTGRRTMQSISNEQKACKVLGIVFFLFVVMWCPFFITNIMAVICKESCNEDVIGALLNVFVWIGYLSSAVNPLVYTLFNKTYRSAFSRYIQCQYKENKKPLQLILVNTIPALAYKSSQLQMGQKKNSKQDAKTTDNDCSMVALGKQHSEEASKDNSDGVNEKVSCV
Sequence of Gonadotropin-releasing hormone receptor (Homo sapiens) (P30968 whole entry, looked up): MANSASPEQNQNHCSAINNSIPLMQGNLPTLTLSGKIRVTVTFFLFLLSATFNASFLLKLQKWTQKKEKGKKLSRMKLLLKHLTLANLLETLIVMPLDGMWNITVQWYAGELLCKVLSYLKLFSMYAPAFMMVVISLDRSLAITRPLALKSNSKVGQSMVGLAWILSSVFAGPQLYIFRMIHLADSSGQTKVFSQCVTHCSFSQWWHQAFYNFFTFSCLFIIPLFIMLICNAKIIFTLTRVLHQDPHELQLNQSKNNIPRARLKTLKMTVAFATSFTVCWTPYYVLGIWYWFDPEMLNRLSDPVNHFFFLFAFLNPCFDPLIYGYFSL
Sequence of Beta-2 adrenergic receptor (Homo sapiens) (P07550 whole entry, looked up): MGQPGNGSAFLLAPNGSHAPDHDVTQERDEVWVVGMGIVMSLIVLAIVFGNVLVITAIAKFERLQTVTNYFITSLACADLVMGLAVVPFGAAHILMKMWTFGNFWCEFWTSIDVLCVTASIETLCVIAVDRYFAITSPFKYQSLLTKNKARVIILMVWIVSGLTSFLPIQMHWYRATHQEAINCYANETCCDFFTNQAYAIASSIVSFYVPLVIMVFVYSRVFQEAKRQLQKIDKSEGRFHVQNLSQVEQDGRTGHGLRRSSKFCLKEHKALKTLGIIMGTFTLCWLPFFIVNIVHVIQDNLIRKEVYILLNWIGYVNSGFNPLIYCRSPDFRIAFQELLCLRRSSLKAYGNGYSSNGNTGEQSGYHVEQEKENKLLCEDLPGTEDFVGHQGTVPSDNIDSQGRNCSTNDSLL

O=C(O)CC(O)C(=O)O (stereo unspecified)
Potency [1]: inactive | Potency [2]: inactive | Potency [3]: inactive | Potency [4]: inactive | Potency [5]: inactive | Potency [6]: inactive | Potency [7]: inactive | Potency [8]: inactive | Potency [9]: inactive | Potency [10]: inactive | Potency [11]: inactive | Potency [12]: inactive | Potency [13]: inactive | Potency [14]: inactive | Potency [15]: inactive | Potency [16]: inactive | Potency [17]: inactive | Potency [18]: inactive | Potency [19]: inactive

CCC(C)OC(=O)c1ccc(O)cc1 (stereo unspecified)
Potency [1]: inactive | Potency [2]: inactive | Potency [3]: inactive | Potency [4]: inactive | Potency [5]: inactive | Potency [6]: inactive | Potency [7]: inactive | Potency [8]: inactive | Potency [9]: inactive | Potency [10]: inactive | Potency [11]: inactive | Potency [12]: inactive | Potency [13]: inactive | Potency [14]: inactive | Potency [15]: inactive | Potency [16]: inactive | Potency [18]: inactive | Potency [19]: inactive

O=C1O[C@H]([C@@H](O)CO)C(O)=C1O
Potency [1]: inactive | Potency [2]: inactive and 61.1 µM (active) | Potency [3]: inactive | Potency [4]: inactive | Potency [5]: inactive | Potency [6]: inactive | Potency [7]: inactive | Potency [8]: inactive | Potency [9]: inactive | Potency [10]: inactive | Potency [14]: inactive | Potency [15]: inactive | Potency [16]: inactive | Potency [17]: inactive | Potency [18]: inactive | Potency [19]: inactive

O=C(O)c1ccccc1Nc1cccc(C(F)(F)F)c1
Potency [1]: inactive | Potency [2]: 13.7 µM (active) and inactive | Potency [3]: inactive | Potency [4]: inactive | Potency [5]: inactive | Potency [6]: inactive | Potency [7]: inactive | Potency [8]: 40.8 µM (active) and inactive | Potency [9]: inactive | Potency [10]: inactive | Potency [11]: inactive | Potency [12]: inactive | Potency [13]: inactive | Potency [16]: inactive | Potency [17]: inactive | Potency [19]: inactive

CC#C[C@]1(O)CC[C@H]2[C@@H]3CCC4=CC(=O)CCC4=C3[C@@H](c3ccc(N(C)C)cc3)C[C@@]21C
Potency [1]: inactive | Potency [2]: inactive | Potency [3]: inactive | Potency [4]: inactive | Potency [5]: inactive | Potency [6]: inactive | Potency [7]: inactive | Potency [8]: inactive | Potency [9]: inactive | Potency [10]: inactive | Potency [16]: inactive | Potency [19]: inactive

c1ccc2cc3ccccc3cc2c1
Potency [1]: inactive | Potency [2]: inactive | Potency [3]: inactive | Potency [4]: inactive | Potency [5]: inactive | Potency [6]: inactive | Potency [7]: inactive | Potency [8]: inactive | Potency [9]: inactive | Potency [20]: inactive | Potency [11]: inactive | Potency [12]: inactive | Potency [13]: inactive | Potency [14]: inactive | Potency [15]: inactive | Potency [16]: inactive | Potency [17]: inactive | Potency [18]: inactive | Potency [19]: inactive

O=C(O)c1ccccc1C(=O)O
Potency [1]: inactive | Potency [2]: inactive | Potency [3]: inactive | Potency [4]: inactive | Potency [5]: inactive | Potency [6]: inactive | Potency [7]: inactive | Potency [8]: inactive | Potency [9]: inactive | Potency [10]: inactive | Potency [12]: inactive | Potency [13]: inactive | Potency [14]: inactive | Potency [15]: inactive | Potency [16]: inactive | Potency [17]: inactive | Potency [18]: inactive | Potency [19]: inactive

COc1ccc2c(c1)c(CC(=O)O)c(C)n2C(=O)c1ccc(Cl)cc1
Potency [1]: inactive | Potency [2]: inactive | Potency [3]: inactive | Potency [4]: inactive | Potency [5]: inactive | Potency [6]: inactive | Potency [7]: inactive | Potency [8]: inactive | Potency [9]: inactive | Potency [10]: inactive | Potency [16]: inactive | Potency [18]: inactive | Potency [19]: inactive
